In PubChem BioAssay AID1159580 (chemical genetic matrix, 2015):
Several values for one entry are separate records, joined by “and”; a condition that tells them apart may be missing. Equal entries are not always repeated. Out of some 5,500 compounds screened, about 2,000 (36%) were called active. About 18% were inconclusive and are not listed. Cut-off read from the data, not from the text of the source: active = normalized growth mostly below about 0.91 (no sharp cut-off); inconclusive = no clear call, values can overlap the other calls; inactive = mostly above about 0.92. Some of the results follow.

Assay: chemical genetic growth profiling, strain panel (AID 1159580);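 note: tested at 20 µM; growth read once vehicle control cultures reached saturation at 30 °C; 1 = growth at the plate median or of vehicle wells; lower values mean less growth of the strain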
Conditions: S. cerevisiae deletion strains, growth OD

Measured: normalized growth

C[C@H]1[C@H](C)CC[C@]2(CO)CC[C@]3(C)C(=CCC4[C@@]5(C)CC[C@H](O)C(C)(C)C5CC[C@]43C)[C@H]12 (some centres not stated)
inactive: locus YAL021C, strain ccr4, stronger effect = lower value 1.02 | locus YAL026C, strain drs2, stronger effect = lower value 0.981 | locus YAL030W, strain snc1, stronger effect = lower value 0.997 | locus YBL061C, strain skt5, stronger effect = lower value 0.994 | locus YBR009C, strain hhf1, stronger effect = lower value 1.01 | locus YBR021W, strain FUR4, stronger effect = lower value 1.01 | locus YBR023C, strain chs3, stronger effect = lower value 0.995 | locus YBR171W, strain sec66, stronger effect = lower value 0.989 | locus YBR229C, strain ROT2, stronger effect = lower value 1.02 | locus YBR231C, strain swc5, stronger effect = lower value 0.996 | locus YBR279W, strain paf1, stronger effect = lower value 0.991 | locus YCL011C, strain gbp2, stronger effect = lower value 0.994 | locus YCL016C, strain dcc1, stronger effect = lower value 1.01 | locus YCL029C, strain bik1, stronger effect = lower value 1.06 | locus YCL061C, strain MRC1, stronger effect = lower value 1 | locus YCL069W, strain vba3, stronger effect = lower value 0.998 | locus YCR088W, strain abp1, stronger effect = lower value 0.995 | locus YDL005C, strain med2, stronger effect = lower value 0.986 | locus YDL035C, strain GPR1, stronger effect = lower value 0.994 | locus YDL040C, strain nat1, stronger effect = lower value 0.996 | locus YDL074C, strain BRE1, stronger effect = lower value 1.03 | locus YDL101C, strain DUN1, stronger effect = lower value 1.02 | locus YDL134C, strain PPH21, stronger effect = lower value 0.999 | locus YDL185W, strain tfp1, stronger effect = lower value 1.03 | locus YDL192W, strain arf1, stronger effect = lower value 1.04 | locus YDR001C, strain nth1, stronger effect = lower value 1 | locus YDR069C, strain doa4, stronger effect = lower value 0.988 | locus YDR101C, strain arx1, stronger effect = lower value 1.01 | locus YDR137W, strain rgp1, stronger effect = lower value 0.996 | locus YDR159W, strain sac3, stronger effect = lower value 1.01 | locus YDR162C, strain NBP2, stronger effect = lower value 1.01 | locus YDR195W, strain ref2 0.992 | locus YDR297W, strain sur2, stronger effect = lower value 1.01 | locus YDR318W, strain mcm21, stronger effect = lower value 1.02 | locus YDR334W, strain swr1, stronger effect = lower value 0.992 | locus YDR335W, strain msn5, stronger effect = lower value 0.999 | locus YDR388W, stronger effect = lower value 1.02 | locus YDR392W, strain spt3, stronger effect = lower value 1.03 | locus YDR502C, strain sam2, stronger effect = lower value 0.998 | locus YEL003W, strain gim4, stronger effect = lower value 1 | locus YEL037C, strain rad23, stronger effect = lower value 0.981 | locus YEL061C, strain CIN8 (second series), stronger effect = lower value 0.972 | locus YEL061C, strain CIN8, stronger effect = lower value 1.01 | locus YER015W, strain faa2, stronger effect = lower value 1 | locus YER016W, strain bim1, stronger effect = lower value 0.988 | locus YER110C, stronger effect = lower value 1.03 | locus YER111C, strain swi4, stronger effect = lower value 1.01 | locus YER155C, strain BEM2 (second series), stronger effect = lower value 0.995 | locus YER155C, strain BEM2, stronger effect = lower value 1.02 | locus YER167W, strain BCK2, stronger effect = lower value 0.994 | locus YFR010W, strain ubp6, stronger effect = lower value 0.987 | locus YGL078C, strain dbp3, stronger effect = lower value 1.01 | locus YGL086W, strain mad1, stronger effect = lower value 1.01 | locus YGL167C, strain pmr1, stronger effect = lower value 0.996 | locus YGL173C, strain kem1, stronger effect = lower value 1 | locus YGL227W, strain vid30, stronger effect = lower value 0.999 | locus YGL240W, strain doc1, stronger effect = lower value 0.975 | locus YGL248W, strain PDE1, stronger effect = lower value 1.01 | locus YGL253W, strain hxk2, stronger effect = lower value 0.995 | locus YGR135W, strain pre9, stronger effect = lower value 1.01 | locus YGR252W, strain gcn5, stronger effect = lower value 1.02 | locus YHR013C, strain ard1, stronger effect = lower value 0.982 | locus YHR027C, strain rpn1, stronger effect = lower value 1 | locus YHR030C, strain SLT2, stronger effect = lower value 1.01 and 1.03 | locus YHR079C, strain IRE1 (second series), stronger effect = lower value 1.02 | locus YHR079C, strain IRE1, stronger effect = lower value 1.04 | locus YHR094C, strain hxt1, stronger effect = lower value 1.03 | locus YHR129C, strain ARP1, stronger effect = lower value 1.02 | locus YHR142W, strain chs7, stronger effect = lower value 1.01 | locus YHR200W, strain rpn10, stronger effect = lower value 1.01 | locus YIL066C, strain RNR3, stronger effect = lower value 1.01 | locus YIL073C, strain SPO22, stronger effect = lower value 1.05 | locus YIL125W, strain kgd1, stronger effect = lower value 1.03 | locus YIR030C, strain dcg1, stronger effect = lower value 1.02 | locus YJL092W, strain hpr5, stronger effect = lower value 0.995 | locus YJL095W, strain BCK1 (second series), stronger effect = lower value 1.01 | locus YJL095W, strain BCK1, stronger effect = lower value 1.02 and 0.984 | locus YJL115W, strain asf1, stronger effect = lower value 0.991 | locus YJL129C, strain trk1, stronger effect = lower value 1 | locus YJL134W, strain LCB3, stronger effect = lower value 1.01 | locus YJL154C, strain vps35, stronger effect = lower value 0.986 | locus YJL164C, strain tpk1, stronger effect = lower value 1.01 | locus YJL166W, strain qcr8, stronger effect = lower value 0.994 | locus YJL168C, strain set2, stronger effect = lower value 1.02 | locus YJL187C, strain SWE1 (second series), stronger effect = lower value 1.02 | locus YJR043C, strain POL32, stronger effect = lower value 1 | locus YJR066W, strain TOR1, stronger effect = lower value 0.997
